The values below come from the supplement of paper PMC10849652.

Targets with a hit are over-represented here; the source holds about 7,900 in all. About 0.6% of all pairs of compound and target were hits. A number with no mark means an inactive call.

What all share (assay): log2 fold change, soluble protein after heating vs DMSO (PISA); higher = thermal stabilisation; K562 cells, 10 uM, 30 min; active = over 0.2 and 3.5 SD of the protein, either way, in both replicates (recomputed)
Compound in experiment [1]: NC(=O)c1cnc(N[C@@H]2CCCC[C@@H]2N)nc1Nc1cccc(-n2nccn2)c1
A digest of the protocol: (§1)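 For each measurement, 10 μM compound was applied for 30 min to K562 cells at 2×10^6 cells/mL. Aliquots were heated for 3 min across 48°C-58°C, pooled, and extracted in PBS with 0.5% NP-40 at 4°C; the supernatant after 21,000xg for 90 min was soluble protein. This was quantified by TMTpro 16plex LC-MS/MS with channel sums equalised, and thermal stability was reported relative to control samples from duplicates, on a log2 fold-change scale.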

Compound in experiment [2]: NC1(c2ccc(-c3nc4ccn5c(=O)[nH]nc5c4cc3-c3ccccc3)cc2)CCC1
The method, boiled down:
as §1

Compound in another experiment: O=C(CCCCCCC(=O)Nc1ccccc1)NO [vorinostat]
A digest of the protocol: as §1

Compound in the next experiment: O=C(CCCCCCNC(=O)c1cnc(N(c2ccccc2)c2ccccc2Cl)nc1)NO [citarinostat]
A digest of the protocol:
as §1

Compound in the next experiment: O=C(O)c1ccc2c(c1)nc(Nc1cccc(Cl)c1)c1ccncc12 [silmitasertib]
The method, boiled down: as §1

Compound in experiment [3]: O=C1NC(=O)C(c2cnc3ccccn23)=C1c1cn2c3c(cc(F)cc13)CN(C(=O)N1CCCCC1)CC2
A digest of the protocol: as §1

Compound in experiment [4]: c1cc(OCCN2CCCCC2)cc(-c2n[nH]c3ccc(-c4nnc[nH]4)cc23)c1
The method, boiled down: as §1

Compound in experiment [5]: NC(=O)Nc1cc(-c2cccc(F)c2)sc1C(=O)N[C@H]1CCCNC1
The method, boiled down:
as §1

Compound in experiment [6]: NCC(=O)Nc1ccc(-n2nc(C(F)(F)F)cc2-c2ccc3c(ccc4ccccc43)c2)cc1
A digest of the protocol: as §1

Compound in the next experiment: Nc1ccccc1NC(=O)c1ccc(CNC(=O)OCc2cccnc2)cc1 [entinostat]
A digest of the protocol:
as §1

Chain of UniProt Q9BYX2 (Q9BYX2 whole entry, looked up): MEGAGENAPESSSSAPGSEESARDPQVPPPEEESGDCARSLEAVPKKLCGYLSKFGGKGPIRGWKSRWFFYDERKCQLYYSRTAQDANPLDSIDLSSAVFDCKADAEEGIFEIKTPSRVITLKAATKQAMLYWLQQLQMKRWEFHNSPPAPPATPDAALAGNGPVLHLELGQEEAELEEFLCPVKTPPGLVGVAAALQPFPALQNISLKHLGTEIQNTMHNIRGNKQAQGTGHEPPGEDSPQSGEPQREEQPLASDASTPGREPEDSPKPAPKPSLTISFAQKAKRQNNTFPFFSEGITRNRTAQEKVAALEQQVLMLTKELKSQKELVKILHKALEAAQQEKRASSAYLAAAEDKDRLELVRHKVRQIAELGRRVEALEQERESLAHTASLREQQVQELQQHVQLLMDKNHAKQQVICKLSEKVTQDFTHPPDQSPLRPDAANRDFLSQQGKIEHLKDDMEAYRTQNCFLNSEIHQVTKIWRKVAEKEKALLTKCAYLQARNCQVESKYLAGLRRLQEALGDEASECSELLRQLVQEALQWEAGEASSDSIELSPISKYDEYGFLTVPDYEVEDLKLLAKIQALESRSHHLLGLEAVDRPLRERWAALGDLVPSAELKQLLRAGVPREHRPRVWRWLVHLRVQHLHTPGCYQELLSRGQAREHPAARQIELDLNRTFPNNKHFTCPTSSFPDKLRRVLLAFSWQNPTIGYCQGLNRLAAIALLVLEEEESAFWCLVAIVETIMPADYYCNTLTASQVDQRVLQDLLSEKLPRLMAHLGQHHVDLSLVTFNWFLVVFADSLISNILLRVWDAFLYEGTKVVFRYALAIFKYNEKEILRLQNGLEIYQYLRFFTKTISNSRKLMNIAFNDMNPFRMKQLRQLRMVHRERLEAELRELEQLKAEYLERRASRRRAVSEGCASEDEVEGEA
Chain of UniProt Q9H5L6 (Q9H5L6 whole entry, looked up): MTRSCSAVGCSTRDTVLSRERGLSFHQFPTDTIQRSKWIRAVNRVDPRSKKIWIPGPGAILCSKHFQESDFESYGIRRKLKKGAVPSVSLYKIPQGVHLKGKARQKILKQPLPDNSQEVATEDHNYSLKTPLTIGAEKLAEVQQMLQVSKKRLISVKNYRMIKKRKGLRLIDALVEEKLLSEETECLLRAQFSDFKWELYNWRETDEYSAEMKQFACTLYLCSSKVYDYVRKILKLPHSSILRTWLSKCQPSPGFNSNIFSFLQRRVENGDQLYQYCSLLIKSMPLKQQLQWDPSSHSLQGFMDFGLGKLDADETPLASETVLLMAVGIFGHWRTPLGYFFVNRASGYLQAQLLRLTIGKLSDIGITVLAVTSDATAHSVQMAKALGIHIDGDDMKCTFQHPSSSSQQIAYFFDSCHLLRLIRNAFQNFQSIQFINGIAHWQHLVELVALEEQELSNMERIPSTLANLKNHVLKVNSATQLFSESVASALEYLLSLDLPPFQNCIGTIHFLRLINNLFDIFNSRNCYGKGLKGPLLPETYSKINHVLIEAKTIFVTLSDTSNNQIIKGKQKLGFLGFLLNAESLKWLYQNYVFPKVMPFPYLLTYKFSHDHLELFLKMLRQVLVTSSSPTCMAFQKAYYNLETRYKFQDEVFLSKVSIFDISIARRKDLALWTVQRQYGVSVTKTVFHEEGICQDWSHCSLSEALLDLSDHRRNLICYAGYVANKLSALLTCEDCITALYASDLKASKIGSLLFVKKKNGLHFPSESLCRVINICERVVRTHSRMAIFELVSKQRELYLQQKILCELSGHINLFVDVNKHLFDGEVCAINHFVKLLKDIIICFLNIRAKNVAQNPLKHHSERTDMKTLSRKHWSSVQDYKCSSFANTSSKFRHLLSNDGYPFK
Chain of UniProt Q9NS93 (Q9NS93 whole entry, looked up): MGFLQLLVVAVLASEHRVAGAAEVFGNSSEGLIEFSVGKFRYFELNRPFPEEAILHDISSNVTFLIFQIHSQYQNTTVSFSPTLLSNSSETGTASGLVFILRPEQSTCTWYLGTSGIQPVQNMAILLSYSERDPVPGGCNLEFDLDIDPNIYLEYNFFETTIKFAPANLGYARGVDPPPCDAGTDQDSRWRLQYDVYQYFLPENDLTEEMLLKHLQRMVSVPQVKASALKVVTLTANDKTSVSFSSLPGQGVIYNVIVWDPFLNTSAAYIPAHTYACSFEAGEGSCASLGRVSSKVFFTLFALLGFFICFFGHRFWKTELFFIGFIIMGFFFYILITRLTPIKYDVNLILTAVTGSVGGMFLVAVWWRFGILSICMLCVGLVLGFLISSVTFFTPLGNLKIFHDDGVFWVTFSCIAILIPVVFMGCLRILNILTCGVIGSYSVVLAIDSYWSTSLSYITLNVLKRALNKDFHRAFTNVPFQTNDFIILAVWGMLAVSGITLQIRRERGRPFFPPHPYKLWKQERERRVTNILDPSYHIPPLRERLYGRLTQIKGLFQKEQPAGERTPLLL
Chain of UniProt Q6J4K2 (Q6J4K2 whole entry, looked up): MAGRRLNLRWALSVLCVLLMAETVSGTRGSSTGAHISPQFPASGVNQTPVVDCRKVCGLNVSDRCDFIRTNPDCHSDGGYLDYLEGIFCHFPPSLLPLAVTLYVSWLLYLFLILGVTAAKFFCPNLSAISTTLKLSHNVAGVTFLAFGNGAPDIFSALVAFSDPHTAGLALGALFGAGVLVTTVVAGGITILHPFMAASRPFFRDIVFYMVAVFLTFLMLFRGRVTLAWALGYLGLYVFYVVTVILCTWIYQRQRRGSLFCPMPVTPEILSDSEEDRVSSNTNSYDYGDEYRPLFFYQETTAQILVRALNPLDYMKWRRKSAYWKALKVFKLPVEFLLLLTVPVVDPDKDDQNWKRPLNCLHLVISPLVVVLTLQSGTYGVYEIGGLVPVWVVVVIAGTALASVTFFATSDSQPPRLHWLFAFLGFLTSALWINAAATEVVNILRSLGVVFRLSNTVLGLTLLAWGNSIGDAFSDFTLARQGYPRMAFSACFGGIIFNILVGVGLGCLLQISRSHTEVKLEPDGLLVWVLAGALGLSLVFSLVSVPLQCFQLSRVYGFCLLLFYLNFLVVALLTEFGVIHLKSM
Chain of UniProt P20226 (P20226 whole entry, looked up): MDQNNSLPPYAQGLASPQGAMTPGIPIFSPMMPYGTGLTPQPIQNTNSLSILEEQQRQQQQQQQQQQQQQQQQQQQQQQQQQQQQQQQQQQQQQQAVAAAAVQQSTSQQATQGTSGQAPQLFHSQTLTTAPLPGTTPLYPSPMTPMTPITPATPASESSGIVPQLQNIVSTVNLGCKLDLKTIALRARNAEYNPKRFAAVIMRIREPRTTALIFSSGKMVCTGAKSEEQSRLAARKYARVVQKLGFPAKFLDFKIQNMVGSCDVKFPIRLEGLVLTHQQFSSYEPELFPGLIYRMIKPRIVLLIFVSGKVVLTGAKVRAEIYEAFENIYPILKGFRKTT

Turning to TBC1D2 (UniProt Q9BYX2), the log2 fold change in [1] was -0.078; in experiment [2] it was -0.181; with vorinostat, -0.022; with citarinostat, -0.026; with silmitasertib, 0.26; in experiment [3], 0.058. Further, the log2 fold change in experiment [4] was -0.202.
With SRCAP (UniProt Q6ZRS2), the log2 fold change is -0.079 in experiment [5]; 0.001 in experiment [2]; -0.041 in experiment [6]; 0.077 with entinostat; -0.039 with vorinostat; 0.014 with citarinostat. For the same target, the values for the log2 fold change (in the experiment with silmitasertib; in experiment [4]) were -0.022 and 0.001, respectively.
Regarding THAP9 (UniProt Q9H5L6), the log2 fold change in experiment [1] is 0.021; in experiment [2], 0.024; in the experiment with silmitasertib, 0.049.
As for TM7SF3 (UniProt Q9NS93), the log2 fold change in experiment [5] is 0.091; in experiment [1] it was 0.048; in experiment [2], -0.359 (active); with entinostat it was 0.076; in the experiment with citarinostat it was 0.179; with silmitasertib it was 0.066. For the same target, the log2 fold change in [4] is 0.084.
Regarding SSBP4 (UniProt U3KPY3), the log2 fold change in experiment [2] was -0.014; in [6], 0.016; in the experiment with silmitasertib it was 0.133.
On to SLC8B1 (UniProt Q6J4K2), for which the log2 fold change was -0.078 in [1], 0.034 in [6] and -0.031 in the experiment with vorinostat.
Regarding TBP (UniProt P20226), the log2 fold change in [1] is 0.095; in experiment [2], 0.015; in [6], 0.033; with citarinostat, 0.013; with silmitasertib it was 0.183; in experiment [3] it was -0.025. Moreover, the log2 fold change in [4] is -0.041.
